Compound activity as filed in PubChem BioAssay.
This excerpt belongs to a sample that is enriched for hits.
Vaccinia pol inh: inhibitors of vaccinia virus processive DNA synthesis (E9 polymerase); in vitro processive DNA synthesis, absorbance read-out; active compounds read low; normalized absorbance, % (no concentration beside the values); 0.94% of 46,000 active; in the data active = normalized absorbance mostly below about 85%, no sharp cut-off; inactive = mostly above about 86%
Active calls of the source: *.

SMILES	Vaccinia pol inh
CC1CN(C(=O)N2CCC(C(=O)O)CC2)c2cc(Cl)ccc2O1 (centres undefined)	68*
Cc1cc(S(=O)(=O)Nc2ccsc2C(N)=O)c(Cl)cc1Cl	100
CCn1c2ccccc2c2cc(C=Nc3ccc(C)cc3O)ccc21	91
Cc1ccc(C)n1-c1sccc1C(=O)CC#N	110
Cc1c(C(=O)O)oc2ccccc12	100
CCCCn1c(N)c(C#N)c2nc3ccccc3nc21	95
O=C(O)c1cccc(-c2ccc(/C=c3/sc4nc5ccccc5n4c3=O)o2)c1	100
CC(=O)Nc1c(C(=O)O)oc2ccc(Br)cc12	100
COc1ccc(-c2nc3ccccc3n2C(=O)c2ccccc2C(=O)O)cc1	98
O=C(NCCSc1c[nH]c2ccccc12)c1ccc(N2C(=O)CCC2=O)cc1	91
COC(=O)c1cc2ccc3c(c2oc1=O)CN(Cc1ccccc1)CO3	105
N=C1c2ccccc2CN1c1ccc2c(c1)OCCO2	104
Cc1ccc(CNC(=O)CSc2nc3ccccc3c(=O)n2-c2ccccc2)cc1	99
CCOC(=O)c1c(C)oc2c1c1c(c3ccccc32)OCN(C2CCCC2)C1	98
COCCN1C(=O)c2ccccc2C(C(=O)NCCc2cccc(C)c2)C1c1c[nH]c2ccccc12 (centres undefined)	104
O=C(O)CN1C(=O)S/C(=C\c2ccccc2Cl)C1=O	100
CC(Oc1ccc2c(=O)c(-c3ccc(Cl)cc3)coc2c1)C(=O)O (centres undefined)	100
Cc1ccc(C)c(NC(=O)c2cc(C)nn2-c2ccccc2)c1	83
Cc1ccc(NS(=O)(=O)c2c(C)nn(C)c2Cl)c(C)c1	72
CCN(Cc1ccccc1)C(=O)Cn1c(SCc2ccc(F)cc2)nc2cccnc21	99
Cc1ccc(CN2COc3c(Cl)cc4c(C)c(C)c(=O)oc4c3C2)cc1	69*
CCOC(=O)c1oc2ccc(Cl)cc2c1NC(=O)CCCN1C(=O)c2ccccc2C1=O	100
CNC(=O)COc1ccc(-c2nn(C)c(=O)c3ccccc23)cc1	76*
Cc1ccc(SCC(=O)N2CCc3ccccc32)cc1	100
Cc1cc(-c2ccc(S(=O)(=O)N3CCCC3)cc2)nc2ccccc12	102
SMILES	Vaccinia pol inh
CN(C)/C=C/C(=O)c1ccc2c(c1)CCO2	98
COc1ccc(-c2csc(C(C#N)=C(SC)SC)n2)cc1	88
O=c1n(CCCN2CCN(c3cccc(Cl)c3)CC2)nc2ccccn12	15*
Cc1nnsc1C(=O)N1CCN(C2c3ccccc3-c3ccccc32)CC1	111
Cc1csc2sc(COC(=O)Nc3ccccc3)c(C)c12	99
CCc1cc(=O)[nH]c(SCc2cccc(Cl)c2)n1	103
Cc1ccc(C)n1-c1sccc1C(=O)O	22*
CCOC(=O)c1csc(NC(=O)CC)n1	101
COc1cccc2sc(NC(C)=O)nc12	96
CC1=C(C(=O)Nc2ccccc2)C(c2ccc3c(c2)OCO3)C2=C(CC(C)(C)CC2=O)N1 (centres undefined)	100
COC(=O)c1ccc(CSc2nnc3n(N)cnn23)cc1	101
CC(C)OC(=O)CSc1ncnc2scc(-c3ccccc3)c12	103
Cc1nc2ccccc2c2oc(C(=O)NCCN(C)C3CCCCC3)cc12	46*
CC(C)Nc1ccc(Nc2ccnc3cc4ccccc4cc23)cc1	10*
CCOc1ccc2[nH]c(=O)c(C(c3nnnn3CCOC)N3CCc4ccccc43)cc2c1 (centres undefined)	99
Cn1cc(-c2ccccc2C(=O)O)c(=O)c2ccccc21	98
O=C1CC(N2C(=O)C3CC=CCC3C2=O)C2COC1O2 (centres undefined)	101
Brc1ccccc1C=Nc1cccc2cnccc12	81
NC(=O)COC(=O)c1cccc(I)c1	102
Cc1ccc(C(=O)Nc2nnc(SCc3ccccc3)s2)cc1	100
Oc1ccc(Cl)cc1Sc1cc(Cl)ccc1O	77*
O=S(=O)(NCCNC/C=C/c1ccc(Br)cc1)c1cccc2cnccc12	89*
O=C(N1CCSCC1)C12CC3CC(CC(C3)C1)C2	95
CCOC(=O)N1CCN(C(=O)c2ccc3c(c2)sc2nc(-c4ccc(OC)cc4)cn23)CC1	99
O=C1NN(c2ccccc2)C(=O)/C1=C/c1ccc(Br)cc1	99
SMILES	Vaccinia pol inh
O=C(CSC1=NCCN1)NC(c1ccccc1)c1ccccc1	90
CC1=C(C(=O)O)N2C(=O)[C@@H](NC(=O)[C@H](N)c3ccc(O)cc3)[C@H]2SC1	100
Oc1sc(-c2ccccc2)cc1C=Nc1ccccc1	100
O=C1CC(C(=O)NCc2ccccc2)N=C(N2CCOCC2)N1 (centres undefined)	102
Cc1ccc(-c2csc3ncnc(SCCC(=O)O)c23)cc1	96
Cc1c2c(cc3c4c(c(=O)oc13)CCCC4)CN(CCc1ccc(F)cc1)CO2	106
COc1cc2nc(-n3nc(C)cc3C)n3nc(-c4ccccc4)nc3c2cc1OC	93
Cc1c(C(=O)N2CCN(c3cccc(Cl)c3)CC2)sc2nc[nH]c(=O)c12	100
O=C(O)C(Cc1ccccc1)N1C(=O)/C(=C/c2ccccc2)SC1=S (centres undefined)	97
Cc1cc(Cl)ccc1NS(=O)(=O)c1ccc2c(c1)[C@H]1C=CC[C@H]1[C@@H](c1ccccc1)N2	101
COC(CNC(=O)c1cc2c(C)nc3ccccc3c2o1)OC	91
C=C(C)CNC(=S)Nc1scc(-c2ccsc2)c1C(=O)OCC	104
O=S(=O)(N1CCCCC1)N1CCCCC1	122
Cc1[nH]nc2nc(SCC(=O)N3CCCC3)n(-c3ccc(Br)cc3)c(=N)c12	100
COC(=O)c1noc(C)c1C(=O)/C=C/N(C)C	40*
O=C1OCCC1OC(=O)C1(c2ccc(Cl)cc2)CCCC1 (centres undefined)	94
O=C(Cc1ccccc1)NCCCl	97
CCC1=N/C(=C\c2ccc(Br)cc2)C(=O)O1	102
CCNc1nc(SCc2ccc(Cl)cc2)nc2sc3c(c12)CCN(C)C3	53*
CC(=C\c1ccccc1)/C=C1/SC(=O)NC1=O	99
Nc1oc(-c2ccc(Cl)cc2)cc1C(=O)c1ccc(Cl)cc1	100
CN1CCc2c(sc(NC(=O)c3ccc4ncsc4c3)c2C(N)=O)C1	85*
COc1ccc2c(c1)[C@@]1(C)CCC[C@](C)(CO)C1CC2 (some centres undefined)	100
COc1ccc2cc3cc(C(=O)NC4CCCC(C)C4C)oc3nc2c1 (centres undefined)	101
COc1ccc(C2C3CCC=C3C(C#N)=C(N)C2(C#N)C#N)cc1 (centres undefined)	86
SMILES	Vaccinia pol inh
N#Cc1c(NC(=O)CCCCl)sc2c1CCCC2	111
c1ccc(-c2nsc(NC3Cc4ccccc4C3)n2)cc1	100
COc1ccc(S(=O)(=O)N2CCN=C2SC)cc1	115
N#Cc1c(N)nc(SCc2ccccc2)c(C#N)c1-c1ccccc1	83*
O=C(O)CSc1ncnc2scc(-c3ccc(Br)cc3)c12	68*
Cc1ccc2oc(=O)c3cc(C(=O)Nc4ccc5c(C)cc(=O)oc5c4)sc3c2c1	104
Cn1c2ccccc2c2c3c(c4c5ccccc5n(CCC#N)c4c21)CNC3=O	98
O=C(O)C1Nc2ccccc2C2C=CCC12 (centres undefined)	9.8*
